# Unmarked numbers belong to inactive results. The source made the active and inactive calls. Rule as the data show it, unless noted: active = inhibition above about 25%; inactive = the rest.
# What was measured:
# [1] = target: Nuclear receptor coactivator 1 (Homo sapiens) (UniProt Q15788); assay: SRC1 coactivator transcriptional activity inhibitors, confirmation, cell-based, luminescence, quadruplicate (AID 588820;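 active = mean inhibition above 46.68%, the untreated control wells mean plus 3 SD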;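 also: 0% = DMSO wells and 100% = gossypol 36 µM treated wells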); conditions: HEK293 GAL4-SRC1 luciferase reporter, at 3.6 µM, active compounds read high
# Nuclear receptor coactivator 1 (Homo sapiens), sequence (Q15788 whole entry, looked up, the tested form may be a part): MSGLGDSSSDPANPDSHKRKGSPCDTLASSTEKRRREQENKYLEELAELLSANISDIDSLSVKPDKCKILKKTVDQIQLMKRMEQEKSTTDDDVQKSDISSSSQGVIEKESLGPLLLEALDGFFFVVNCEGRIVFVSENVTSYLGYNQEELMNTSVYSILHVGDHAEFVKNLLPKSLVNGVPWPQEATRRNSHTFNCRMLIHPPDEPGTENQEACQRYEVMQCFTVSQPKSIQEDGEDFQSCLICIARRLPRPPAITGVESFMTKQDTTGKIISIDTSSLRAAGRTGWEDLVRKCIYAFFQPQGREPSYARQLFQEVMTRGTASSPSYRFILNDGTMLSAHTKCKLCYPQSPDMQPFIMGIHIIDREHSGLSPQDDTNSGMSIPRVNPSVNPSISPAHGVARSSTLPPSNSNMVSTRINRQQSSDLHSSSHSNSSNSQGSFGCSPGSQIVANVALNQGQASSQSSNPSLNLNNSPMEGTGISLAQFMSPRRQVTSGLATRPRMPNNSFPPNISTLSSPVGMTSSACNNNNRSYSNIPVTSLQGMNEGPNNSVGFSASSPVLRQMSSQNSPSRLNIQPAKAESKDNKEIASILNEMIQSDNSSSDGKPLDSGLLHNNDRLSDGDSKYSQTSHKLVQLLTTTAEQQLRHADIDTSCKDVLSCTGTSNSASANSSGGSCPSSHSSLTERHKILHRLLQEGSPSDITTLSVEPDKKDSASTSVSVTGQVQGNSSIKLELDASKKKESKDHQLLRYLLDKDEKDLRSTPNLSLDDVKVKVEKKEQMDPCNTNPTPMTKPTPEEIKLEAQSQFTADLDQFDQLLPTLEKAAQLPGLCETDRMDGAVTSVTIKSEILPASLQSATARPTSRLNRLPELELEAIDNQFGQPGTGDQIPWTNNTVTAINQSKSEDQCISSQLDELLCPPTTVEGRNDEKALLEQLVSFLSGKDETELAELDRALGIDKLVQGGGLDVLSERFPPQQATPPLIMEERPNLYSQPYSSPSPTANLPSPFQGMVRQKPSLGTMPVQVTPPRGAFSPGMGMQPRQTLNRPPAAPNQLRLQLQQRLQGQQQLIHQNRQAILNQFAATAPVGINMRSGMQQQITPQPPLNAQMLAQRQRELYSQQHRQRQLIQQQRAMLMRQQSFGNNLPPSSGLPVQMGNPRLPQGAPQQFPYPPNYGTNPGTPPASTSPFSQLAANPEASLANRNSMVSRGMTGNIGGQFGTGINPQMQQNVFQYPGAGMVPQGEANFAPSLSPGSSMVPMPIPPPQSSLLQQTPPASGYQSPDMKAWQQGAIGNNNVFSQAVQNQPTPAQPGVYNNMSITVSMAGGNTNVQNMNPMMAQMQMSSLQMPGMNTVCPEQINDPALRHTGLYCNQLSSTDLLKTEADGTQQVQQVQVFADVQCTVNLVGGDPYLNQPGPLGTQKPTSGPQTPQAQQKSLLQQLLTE
# [2] = VP16 transactivation inhibitors, counter-screen for SRC1 inhibitor project, cell-based, luminescence, high throughput (AID 588824); conditions: cell-based VP16 transactivation luciferase luminescence; at 3.6 µM; active compounds read high
# [3] = target: Nuclear receptor coactivator 3 (Homo sapiens) (UniProt Q9Y6Q9); assay: SRC3 coactivator transcriptional activity inhibitors, confirmation, cell-based, luminescence, quadruplicate (AID 588792;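 active = mean inhibition over 43.08%, the solvent-only control mean plus 3 SD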;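 also: 0% = DMSO treated cells and 100% = gossypol at 36 µM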); conditions: HEK293 GAL4-SRC3 luciferase reporter, at 3.6 µM, active compounds read high
# Nuclear receptor coactivator 3 (Homo sapiens), sequence (Q9Y6Q9 whole entry, looked up, the tested form may be a part): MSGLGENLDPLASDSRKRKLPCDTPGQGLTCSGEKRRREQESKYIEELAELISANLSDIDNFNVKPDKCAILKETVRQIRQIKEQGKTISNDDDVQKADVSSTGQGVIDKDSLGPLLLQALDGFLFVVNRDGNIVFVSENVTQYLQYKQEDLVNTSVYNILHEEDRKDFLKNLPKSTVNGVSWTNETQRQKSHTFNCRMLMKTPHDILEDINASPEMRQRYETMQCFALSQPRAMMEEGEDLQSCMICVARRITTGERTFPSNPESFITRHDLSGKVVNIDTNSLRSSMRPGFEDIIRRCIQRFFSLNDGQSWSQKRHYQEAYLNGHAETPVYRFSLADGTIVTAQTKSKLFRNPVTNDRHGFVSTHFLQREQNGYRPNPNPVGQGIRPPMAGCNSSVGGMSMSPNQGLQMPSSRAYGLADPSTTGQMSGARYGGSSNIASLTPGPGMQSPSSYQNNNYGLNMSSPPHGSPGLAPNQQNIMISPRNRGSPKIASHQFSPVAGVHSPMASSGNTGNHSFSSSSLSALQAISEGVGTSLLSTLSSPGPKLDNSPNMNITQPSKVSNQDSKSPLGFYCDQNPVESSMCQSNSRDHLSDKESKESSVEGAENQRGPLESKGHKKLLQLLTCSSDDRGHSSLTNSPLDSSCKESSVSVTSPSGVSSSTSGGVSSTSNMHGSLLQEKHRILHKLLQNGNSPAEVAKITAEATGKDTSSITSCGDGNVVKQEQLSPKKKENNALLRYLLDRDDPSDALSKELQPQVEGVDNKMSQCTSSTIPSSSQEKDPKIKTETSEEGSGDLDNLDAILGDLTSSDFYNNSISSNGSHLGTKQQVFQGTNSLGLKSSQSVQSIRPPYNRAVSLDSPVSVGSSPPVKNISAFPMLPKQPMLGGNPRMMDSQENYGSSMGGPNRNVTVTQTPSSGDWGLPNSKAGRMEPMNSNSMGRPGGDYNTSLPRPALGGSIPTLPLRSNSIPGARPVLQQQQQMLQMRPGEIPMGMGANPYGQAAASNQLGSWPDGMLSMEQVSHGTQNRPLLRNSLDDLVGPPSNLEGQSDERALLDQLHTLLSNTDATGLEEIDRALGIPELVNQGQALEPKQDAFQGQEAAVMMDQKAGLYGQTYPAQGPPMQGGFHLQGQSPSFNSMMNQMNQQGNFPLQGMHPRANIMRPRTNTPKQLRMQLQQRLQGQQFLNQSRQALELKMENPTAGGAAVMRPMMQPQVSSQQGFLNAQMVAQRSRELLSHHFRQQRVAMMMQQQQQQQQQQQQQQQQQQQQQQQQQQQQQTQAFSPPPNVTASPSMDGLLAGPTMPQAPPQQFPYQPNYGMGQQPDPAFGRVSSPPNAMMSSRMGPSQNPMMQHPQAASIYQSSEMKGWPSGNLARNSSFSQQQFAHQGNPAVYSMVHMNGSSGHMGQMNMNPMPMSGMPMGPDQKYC
# [4] = tested on: transactivating tegument protein VP16 (Human herpesvirus 1), Gal4-VP16 luciferase reporter; assay: VP16 transactivation inhibitors, counter-screen for SRC3 inhibitor project, cell-based, luminescence, high throughput (AID 588794; in the data active = inhibition above about 30%); conditions: mammalian cells, VP16-driven luciferase reporter luminescence; at 3.6 µM; active compounds read high
# [5] = tested on: transactivating tegument protein VP16 (Human herpesvirus 1); assay: VP16 transactivation reporter inhibitors, counter-screen for SRC2 inhibitor project, cell-based, luminescence, single concentration (AID 652007; in the data active = inhibition above about 36%); conditions: cell-based VP16 transactivation luciferase reporter, at 8.9 µM, active compounds read high
# [6] = target: Nuclear receptor coactivator 2 (Homo sapiens) (UniProt Q15596); assay: SRC2 coactivator transcriptional activity inhibitors, confirmation, cell-based, luminescence, HEK293, triplicate (AID 652008;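 active = mean inhibition above 46.5%, the solvent-only control mean plus 3 SD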;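 also: 0% = DMSO-treated cells and 100% = Gossypol at 36 µM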); conditions: HEK293 GAL4-SRC2 luciferase reporter, at 8.9 µM, active compounds read high
# Nuclear receptor coactivator 2 (Homo sapiens), sequence (Q15596 whole entry, looked up, the tested form may be a part): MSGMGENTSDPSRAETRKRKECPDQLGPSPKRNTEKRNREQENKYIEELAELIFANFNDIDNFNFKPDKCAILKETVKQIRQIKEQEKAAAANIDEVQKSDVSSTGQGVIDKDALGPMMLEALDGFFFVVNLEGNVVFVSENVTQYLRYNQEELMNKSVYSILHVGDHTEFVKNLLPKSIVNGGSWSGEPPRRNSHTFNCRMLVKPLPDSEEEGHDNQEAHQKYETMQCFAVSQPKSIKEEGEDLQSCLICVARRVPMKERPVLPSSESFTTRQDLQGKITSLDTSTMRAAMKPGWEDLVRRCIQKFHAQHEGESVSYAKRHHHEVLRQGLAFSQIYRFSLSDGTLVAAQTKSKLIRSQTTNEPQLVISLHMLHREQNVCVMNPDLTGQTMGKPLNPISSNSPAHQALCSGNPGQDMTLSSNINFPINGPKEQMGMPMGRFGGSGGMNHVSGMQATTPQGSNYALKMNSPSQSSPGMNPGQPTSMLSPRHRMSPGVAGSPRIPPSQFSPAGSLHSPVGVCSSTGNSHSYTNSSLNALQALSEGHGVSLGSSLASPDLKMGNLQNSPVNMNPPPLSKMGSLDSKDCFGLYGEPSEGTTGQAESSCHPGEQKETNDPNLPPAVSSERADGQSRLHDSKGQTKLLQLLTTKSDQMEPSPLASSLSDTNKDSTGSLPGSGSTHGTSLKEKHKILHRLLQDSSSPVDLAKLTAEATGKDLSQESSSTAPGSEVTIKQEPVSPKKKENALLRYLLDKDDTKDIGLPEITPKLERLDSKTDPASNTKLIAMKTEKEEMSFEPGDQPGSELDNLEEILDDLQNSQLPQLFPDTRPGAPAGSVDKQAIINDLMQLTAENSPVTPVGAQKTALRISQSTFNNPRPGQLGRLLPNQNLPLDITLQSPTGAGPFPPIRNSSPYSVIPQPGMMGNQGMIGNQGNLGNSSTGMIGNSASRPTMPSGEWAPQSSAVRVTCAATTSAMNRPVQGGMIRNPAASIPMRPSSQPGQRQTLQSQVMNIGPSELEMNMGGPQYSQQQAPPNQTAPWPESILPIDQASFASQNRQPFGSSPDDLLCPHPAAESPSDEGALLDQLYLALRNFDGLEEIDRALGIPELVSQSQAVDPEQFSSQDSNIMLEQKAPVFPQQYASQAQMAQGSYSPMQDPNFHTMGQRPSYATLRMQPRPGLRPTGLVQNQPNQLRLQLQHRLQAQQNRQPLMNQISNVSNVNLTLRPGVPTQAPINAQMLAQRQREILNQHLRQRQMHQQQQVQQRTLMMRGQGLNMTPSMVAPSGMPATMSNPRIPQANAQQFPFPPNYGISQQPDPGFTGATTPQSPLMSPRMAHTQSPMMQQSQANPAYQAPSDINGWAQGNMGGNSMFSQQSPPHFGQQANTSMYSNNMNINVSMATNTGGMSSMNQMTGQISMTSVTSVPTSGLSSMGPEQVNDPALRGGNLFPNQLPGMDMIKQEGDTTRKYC
smiles,measurement,setting,value
CCOC(=O)N1CCN(Cc2nc(Cc3cccc(C(F)(F)F)c3)no2)CC1,inhibition,[1],-24.9%
same,inhibition,[2],-12.2%
Fc1cccc(CSc2nnc3ccc(-c4ccncc4)nn23)c1,inhibition,[1],21.7%
same,inhibition,[2],9.73%
O=C(CSc1n[nH]c(-c2cccnc2)n1)Nc1ccc([N+](=O)[O-])cc1,inhibition,[1],-26.9%
same,inhibition,[2],-8.24%
O=S(=O)(/C(=C/c1ccc(C(F)(F)F)cc1)c1nc2ccccc2[nH]1)c1ccccc1,inhibition,[3],61.5% (active)
same,inhibition,[4],58.3% (active)
same,inhibition,[5],71.8% (active)
same,inhibition,[6],30.6%
O=C(CC1CCC1)Nc1cccc2c([N+](=O)[O-])cccc12,inhibition,[1],9.39%
same,inhibition,[2],-5.85%
COc1cc(C(C)=O)ccc1OCC(=O)Nc1ccccc1N1CCCCC1,inhibition,[1],9.15%
same,inhibition,[2],8%
CCOC(=O)C1=C(COC(=O)Cc2ccc(Br)cc2)NC(=O)NC1C (stereo unspecified),inhibition,[1],-7.28%
same,inhibition,[2],-12.6%
O=C(NC1CC(=O)N(c2ccccc2)C1)C1CC1 (stereo unspecified),inhibition,[1],-3.45%
same,inhibition,[2],-9.3%
CCOC(=O)c1c(NC(=O)c2c(-c3ccccc3)noc2C)sc(C)c1-c1ccccc1,inhibition,[1],39.9%
same,inhibition,[2],78.2% (active)
O=C(Nc1nc(-c2ccc(F)c(F)c2)cs1)c1cnccn1,inhibition,[1],7.57%
same,inhibition,[2],-11.4%
N#CC(C#N)=NNc1ccc2cn[nH]c2c1,inhibition,[1],14.6%
same,inhibition,[2],31.6% (active)
COC(C(=O)Nc1ccc(S(=O)(=O)Nc2ccc(C)c(C)c2)cc1)c1ccccc1 (stereo unspecified),inhibition,[1],-8.72%
same,inhibition,[2],-12.5%

# Reference: PubChem BioAssay
